The values that follow come from article PMC12214610.

Targets include 14-3-3 protein eta (UniProt Q04917); Actin, cytoplasmic 2 (UniProt P63261); Annexin A4 (UniProt P09525); Calreticulin (UniProt P27797); Chaperone protein DnaK (UniProt P0A6Y8); Myosin-9 (UniProt P35579); Transketolase 2 (UniProt P33570).
Experiment [1] has as its target Rab11 family-interacting protein 1 (UniProt Q6WKZ4).
For experiment [2], the target named is Aspartate--tRNA ligase, cytoplasmic (UniProt P14868).
In experiment [3] the target is Autonomous glycyl radical cofactor (UniProt P68066).
In experiment [4] the target is Casein kinase II subunit alpha (UniProt P68400).
Experiment [5] has as its target Charged multivesicular body protein 2b (UniProt Q9UQN3).
The target of experiment [6] is DNA-binding protein HU-beta (UniProt P0ACF4).
The target in experiment [7] is Dihydrolipoyl dehydrogenase (UniProt P0A9P0).
Experiment [8] deals with Pyruvate dehydrogenase E1 component (UniProt P0AFG8).
Pyruvate dehydrogenase E1 component, sequence (P0AFG8 whole entry): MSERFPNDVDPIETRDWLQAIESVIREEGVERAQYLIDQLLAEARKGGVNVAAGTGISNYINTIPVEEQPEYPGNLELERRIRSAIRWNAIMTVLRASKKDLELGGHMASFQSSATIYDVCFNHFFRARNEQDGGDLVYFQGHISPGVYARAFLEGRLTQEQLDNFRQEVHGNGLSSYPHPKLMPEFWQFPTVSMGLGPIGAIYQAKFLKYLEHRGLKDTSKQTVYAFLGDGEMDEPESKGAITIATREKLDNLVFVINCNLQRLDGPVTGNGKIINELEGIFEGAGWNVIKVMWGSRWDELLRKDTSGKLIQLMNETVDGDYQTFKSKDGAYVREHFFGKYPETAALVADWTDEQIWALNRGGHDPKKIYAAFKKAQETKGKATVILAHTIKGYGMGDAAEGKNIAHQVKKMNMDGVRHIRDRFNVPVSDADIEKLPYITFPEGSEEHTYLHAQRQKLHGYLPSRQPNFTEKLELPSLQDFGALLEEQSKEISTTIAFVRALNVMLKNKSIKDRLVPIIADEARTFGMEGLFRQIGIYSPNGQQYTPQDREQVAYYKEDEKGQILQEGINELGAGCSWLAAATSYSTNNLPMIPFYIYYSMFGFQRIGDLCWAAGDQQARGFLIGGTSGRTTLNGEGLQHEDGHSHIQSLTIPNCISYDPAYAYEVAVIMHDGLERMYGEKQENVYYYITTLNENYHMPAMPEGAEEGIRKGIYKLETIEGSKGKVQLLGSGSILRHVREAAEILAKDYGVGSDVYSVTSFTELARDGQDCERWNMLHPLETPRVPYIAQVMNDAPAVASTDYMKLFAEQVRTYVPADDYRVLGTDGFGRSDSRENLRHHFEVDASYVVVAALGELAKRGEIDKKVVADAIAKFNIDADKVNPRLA
The target in experiment [9] is Dihydrolipoyllysine-residue succinyltransferase component of 2-oxoglutarate dehydrogenase complex (UniProt P0AFG6).
Dihydrolipoyllysine-residue succinyltransferase component of 2-oxoglutarate dehydrogenase complex, sequence (P0AFG6 whole entry, one chain of several): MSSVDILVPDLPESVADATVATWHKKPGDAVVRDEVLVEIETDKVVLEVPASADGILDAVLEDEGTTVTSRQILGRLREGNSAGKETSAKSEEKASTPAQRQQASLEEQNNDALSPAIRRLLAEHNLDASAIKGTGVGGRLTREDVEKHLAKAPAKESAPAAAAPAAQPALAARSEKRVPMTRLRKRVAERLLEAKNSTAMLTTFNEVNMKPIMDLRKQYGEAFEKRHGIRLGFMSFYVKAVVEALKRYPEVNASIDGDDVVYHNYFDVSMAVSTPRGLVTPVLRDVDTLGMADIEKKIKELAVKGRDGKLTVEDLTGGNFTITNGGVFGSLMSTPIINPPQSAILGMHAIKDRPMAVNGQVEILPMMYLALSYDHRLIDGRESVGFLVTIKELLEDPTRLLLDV
In experiment [10] the target is Endoplasmic reticulum chaperone BiP (UniProt P11021).
The target of experiment [11] is Peptidyl-prolyl cis-trans isomerase B (UniProt P23284).
The target in experiment [12] is Fatty acid oxidation complex subunit alpha (UniProt P21177).
Fatty acid oxidation complex subunit alpha, sequence (P21177 whole entry, one chain of several): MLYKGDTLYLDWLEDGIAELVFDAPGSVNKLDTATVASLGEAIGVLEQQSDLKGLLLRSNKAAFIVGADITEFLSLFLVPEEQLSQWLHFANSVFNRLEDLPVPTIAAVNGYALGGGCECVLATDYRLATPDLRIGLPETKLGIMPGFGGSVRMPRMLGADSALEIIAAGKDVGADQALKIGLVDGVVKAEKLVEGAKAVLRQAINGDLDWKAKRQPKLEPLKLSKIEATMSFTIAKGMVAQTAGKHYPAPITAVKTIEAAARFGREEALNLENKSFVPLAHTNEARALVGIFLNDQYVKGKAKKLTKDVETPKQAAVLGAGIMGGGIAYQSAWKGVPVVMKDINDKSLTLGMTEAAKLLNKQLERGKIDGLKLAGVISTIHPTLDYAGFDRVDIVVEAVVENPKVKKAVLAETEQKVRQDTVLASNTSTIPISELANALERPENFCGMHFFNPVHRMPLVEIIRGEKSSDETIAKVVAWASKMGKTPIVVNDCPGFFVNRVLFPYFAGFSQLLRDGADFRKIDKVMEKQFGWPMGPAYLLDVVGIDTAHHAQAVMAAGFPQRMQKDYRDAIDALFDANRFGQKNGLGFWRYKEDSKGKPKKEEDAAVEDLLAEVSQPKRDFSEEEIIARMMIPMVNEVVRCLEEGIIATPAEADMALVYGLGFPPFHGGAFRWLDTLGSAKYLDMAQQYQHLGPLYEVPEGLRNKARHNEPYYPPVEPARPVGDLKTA
The target of experiment [13] is Glutamate synthase [NADPH] small chain (UniProt P09832).
Glutamate synthase [NADPH] small chain, sequence (P09832 whole entry): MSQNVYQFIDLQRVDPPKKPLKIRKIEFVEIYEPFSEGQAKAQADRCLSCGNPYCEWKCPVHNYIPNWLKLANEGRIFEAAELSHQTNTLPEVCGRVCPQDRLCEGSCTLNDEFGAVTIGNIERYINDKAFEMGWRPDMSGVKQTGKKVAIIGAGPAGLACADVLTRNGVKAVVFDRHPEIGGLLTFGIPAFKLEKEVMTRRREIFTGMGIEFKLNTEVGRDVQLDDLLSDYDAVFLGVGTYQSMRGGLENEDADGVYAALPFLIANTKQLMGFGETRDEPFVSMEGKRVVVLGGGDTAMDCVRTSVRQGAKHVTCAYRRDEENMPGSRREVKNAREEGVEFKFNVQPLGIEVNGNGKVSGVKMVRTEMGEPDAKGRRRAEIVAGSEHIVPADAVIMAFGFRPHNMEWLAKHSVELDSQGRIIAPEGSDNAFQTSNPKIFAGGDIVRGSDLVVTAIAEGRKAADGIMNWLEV
Experiment [14] deals with Glycine--tRNA ligase beta subunit (UniProt P00961).
In experiment [15] the target is Integration host factor subunit beta (UniProt P0A6Y1).
Experiment [16] addresses Phenylalanine--tRNA ligase alpha subunit (UniProt P08312).
The target in experiment [17] is Succinate--CoA ligase [ADP-forming] subunit alpha (UniProt P0AGE9).
Experiment [18] has as its target Uncharacterized protein YqjD (UniProt P64581).
Experiment [19] addresses Unconventional myosin-XVIIIa (UniProt Q92614).

Calreticulin, sequence (P27797 whole entry): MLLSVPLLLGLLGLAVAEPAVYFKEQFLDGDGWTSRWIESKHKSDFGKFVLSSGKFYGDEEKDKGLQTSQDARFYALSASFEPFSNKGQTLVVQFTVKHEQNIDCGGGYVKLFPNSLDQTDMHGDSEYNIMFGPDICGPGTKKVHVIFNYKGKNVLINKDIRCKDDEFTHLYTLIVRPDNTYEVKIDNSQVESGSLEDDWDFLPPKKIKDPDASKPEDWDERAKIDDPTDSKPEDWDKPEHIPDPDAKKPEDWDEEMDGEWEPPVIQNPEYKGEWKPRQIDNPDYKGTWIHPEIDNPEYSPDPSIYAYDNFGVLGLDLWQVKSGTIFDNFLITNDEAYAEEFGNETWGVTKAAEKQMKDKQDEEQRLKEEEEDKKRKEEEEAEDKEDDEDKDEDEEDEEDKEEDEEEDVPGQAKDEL
Protein disulfide-isomerase, P07237, sequence (P07237 whole entry): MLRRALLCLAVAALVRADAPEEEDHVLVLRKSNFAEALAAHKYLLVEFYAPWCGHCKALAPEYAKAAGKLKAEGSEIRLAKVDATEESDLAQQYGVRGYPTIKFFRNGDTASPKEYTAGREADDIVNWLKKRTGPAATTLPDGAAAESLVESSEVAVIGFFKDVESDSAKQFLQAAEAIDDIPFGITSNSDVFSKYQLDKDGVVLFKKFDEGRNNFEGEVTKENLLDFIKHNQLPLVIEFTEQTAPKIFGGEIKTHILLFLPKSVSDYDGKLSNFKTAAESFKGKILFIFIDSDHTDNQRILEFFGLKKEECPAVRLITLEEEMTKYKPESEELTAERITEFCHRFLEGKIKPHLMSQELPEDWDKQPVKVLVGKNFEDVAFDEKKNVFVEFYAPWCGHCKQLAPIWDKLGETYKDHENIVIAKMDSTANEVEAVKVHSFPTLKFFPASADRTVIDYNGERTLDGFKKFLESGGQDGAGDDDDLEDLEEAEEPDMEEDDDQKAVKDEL
Rab11 family-interacting protein 1, sequence (Q6WKZ4 whole entry): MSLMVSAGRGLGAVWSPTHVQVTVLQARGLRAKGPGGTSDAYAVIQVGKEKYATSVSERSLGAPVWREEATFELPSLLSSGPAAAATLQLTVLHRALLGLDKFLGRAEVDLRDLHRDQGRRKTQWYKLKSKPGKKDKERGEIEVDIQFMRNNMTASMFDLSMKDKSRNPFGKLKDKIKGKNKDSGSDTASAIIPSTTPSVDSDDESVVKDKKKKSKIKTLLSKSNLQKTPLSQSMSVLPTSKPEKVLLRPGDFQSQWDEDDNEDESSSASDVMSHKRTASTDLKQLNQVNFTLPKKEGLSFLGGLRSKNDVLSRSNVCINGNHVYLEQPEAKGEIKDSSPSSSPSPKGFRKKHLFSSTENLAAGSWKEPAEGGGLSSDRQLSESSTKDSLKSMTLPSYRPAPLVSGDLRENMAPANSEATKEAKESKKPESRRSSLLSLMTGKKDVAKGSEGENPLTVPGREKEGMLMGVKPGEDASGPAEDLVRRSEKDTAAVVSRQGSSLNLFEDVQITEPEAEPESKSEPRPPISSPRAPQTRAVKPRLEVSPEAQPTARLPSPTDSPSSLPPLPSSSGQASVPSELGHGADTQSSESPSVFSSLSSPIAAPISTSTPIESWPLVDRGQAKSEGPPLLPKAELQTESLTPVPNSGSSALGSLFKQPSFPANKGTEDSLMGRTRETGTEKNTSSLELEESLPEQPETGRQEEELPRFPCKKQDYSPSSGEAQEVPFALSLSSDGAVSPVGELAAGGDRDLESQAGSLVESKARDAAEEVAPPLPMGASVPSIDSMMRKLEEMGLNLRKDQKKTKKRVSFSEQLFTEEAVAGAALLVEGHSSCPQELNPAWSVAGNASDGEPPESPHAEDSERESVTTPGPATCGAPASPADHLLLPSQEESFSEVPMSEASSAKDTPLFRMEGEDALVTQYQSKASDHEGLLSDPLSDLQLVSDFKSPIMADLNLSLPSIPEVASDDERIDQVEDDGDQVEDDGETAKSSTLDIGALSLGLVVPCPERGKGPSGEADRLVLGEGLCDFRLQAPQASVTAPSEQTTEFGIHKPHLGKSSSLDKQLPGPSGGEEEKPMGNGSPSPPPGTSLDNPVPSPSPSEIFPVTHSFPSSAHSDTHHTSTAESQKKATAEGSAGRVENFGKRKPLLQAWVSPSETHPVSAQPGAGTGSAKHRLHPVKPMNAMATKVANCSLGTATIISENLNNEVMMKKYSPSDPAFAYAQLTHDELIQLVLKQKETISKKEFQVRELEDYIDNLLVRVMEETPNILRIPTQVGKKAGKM
14-3-3 protein eta, sequence (Q04917 whole entry): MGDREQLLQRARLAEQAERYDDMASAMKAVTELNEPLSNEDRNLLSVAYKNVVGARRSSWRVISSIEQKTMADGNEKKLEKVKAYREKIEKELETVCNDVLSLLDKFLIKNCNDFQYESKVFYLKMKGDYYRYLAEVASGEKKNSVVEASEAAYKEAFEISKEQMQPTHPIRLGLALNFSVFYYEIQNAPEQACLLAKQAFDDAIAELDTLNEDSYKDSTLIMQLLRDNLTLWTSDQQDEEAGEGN

Take 14-3-3 protein epsilon, P62258: the “listed as a hit” value with 14-3-3 protein eta is recorded as “yes”.
Heat shock protein HSP 90-beta, P08238: the “listed as a hit” value with Actin, cytoplasmic 2 is given as “yes”.
Ras-related protein Rab-11B, Q15907: the “listed as a hit” value in [1] is reported as “yes”.
For the substance Annexin A6, P08133, the “listed as a hit” value with Annexin A4 is “yes”.
In the case of “Eukaryotic translation elongation factor 1 epsilon-1, O43324”, in [2], the “listed as a hit” value is on record as “yes”.
For the substance Formate acetyltransferase 1, P09373, the “listed as a hit” value in experiment [3] is “yes”.
For the substance “Peptidyl-prolyl cis-trans isomerase B, P23284”, the “listed as a hit” value with Calreticulin is “yes”.
On the same count and under the same terms, next, Protein disulfide-isomerase A4, P13667: “yes”.
Take Casein kinase II subunit beta, P67870: the “listed as a hit” value in experiment [4] is “yes”.
As for Protein GrpE, P09372, the “listed as a hit” value in the experiment with Chaperone protein DnaK was “yes”.
As to “Charged multivesicular body protein 1b, Q7LBR1”, the “listed as a hit” value in experiment [5] is “yes”.
In the case of DNA-binding protein HU-alpha, P0ACF0, the “listed as a hit” value in experiment [6] is recorded as “yes”.
Turning to “Dihydrolipoyllysine-residue acetyltransferase component of pyruvate dehydrogenase complex, P06959”, the “listed as a hit” value in [7] and in experiment [8] was “yes” throughout.
Turning to Dihydrolipoyl dehydrogenase, P0A9P0, the “listed as a hit” value in experiment [9] and in [8] was “yes” throughout.
Regarding “2-oxoglutarate dehydrogenase E1 component, P0AFG3”, in [9], the “listed as a hit” value is “yes”.
Consider Protein disulfide-isomerase, P07237, for which the “listed as a hit” value in experiment [10] and in [11] was “yes” throughout.
Consider 3-ketoacyl-CoA thiolase FadA, P21151, for which the “listed as a hit” value in [12] is listed as “yes”.
Regarding “Glutamate synthase [NADPH] large chain, P09831”, the “listed as a hit” value in experiment [13] is “yes”.
Take “Glycine--tRNA ligase alpha subunit, P00960”: the “listed as a hit” value in experiment [14] was “yes”.
Turning to “Integration host factor subunit alpha, P0A6X7”, in experiment [15], the “listed as a hit” value was “yes”.
In the case of “Myosin regulatory light polypeptide 9, P24844”, the “listed as a hit” value in the experiment with Myosin-9 was “yes”.
Regarding “Phenylalanine--tRNA ligase beta subunit, P07395”, in experiment [16], the “listed as a hit” value is “yes”.
As to “Succinate--CoA ligase [ADP-forming] subunit beta, P0A836”, in experiment [17], the “listed as a hit” value is on record as “yes”.
On to Transketolase 1, P27302, for which the “listed as a hit” value with Transketolase 2 is on record as “yes”.
On to Protein ElaB, P0AEH5, for which, in [18], the “listed as a hit” value is given as “yes”.
In the case of Myosin-9, P35579, the “listed as a hit” value in [19] is reported as “yes”.
